The structures appear in SMILES notation. “And” between values parts separate entries of the source, which are not always exact repeats. Equal values may be shown once. The panel holds about 83,000 compounds, 20% with a hit somewhere; the sample as a whole holds those more often.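 Step 1: grow cells in 96-well plates. Step 2: add test compound at a single concentration. Step 3: incubate 48 h. Step 4: record percent growth.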 The source made the active and inactive calls. Rule for the calls: active = growth percent below 10; inactive = the rest.

For the experiment, the system named is MDA-MB-468 breast. Briefly: NCI-60 one-dose screen, 48 h (100 = growth as untreated, 0 = no growth, -100 = all killed). Conditions: 10 µM unless noted.
For `COc1ccc(NC(=O)/C=C/c2ccc(Cl)c(Cl)c2)cn1`, the growth was 69.5% (inactive).
Consider `CCOC(=O)C(CSC(c1ccccc1)(c1ccccc1)c1ccccc1)NC(=O)C(CSC(c1ccccc1)(c1ccccc1)c1ccccc1)NC(c1ccccc1)(c1ccccc1)c1ccccc1` (stereo not given), for which the growth was 101% (inactive).
`Cc1c(C(=O)/C=C/c2ccc(Cl)cc2)nnn1-c1ccc2oc(=O)ccc2c1`: the growth is 85.9% (inactive).
On to `CCc1ccccc1-n1c(-c2ccc(OC)cc2)cc(-c2ccc(OC)cc2)c(C#N)c1=O`, for which the growth was 96.9% (inactive).
In the case of `O=C1c2ccccc2Cc2cccc(Cl)c21`, the growth was 92.7% (inactive).
`CC1CCCCC[N+]12CCCC2` (stereo not given): the growth was 99.4% (inactive).
To `CCc1cccc2c1S/C(=C/c1ccc(Cl)cc1)C2=O` belongs 93.6% (inactive); to `NS(=O)(=O)Oc1cccc(-c2nc3sccn3c2-c2ccccc2)c1`, 18.6% (inactive).
`Fc1ccc(-c2nn3c(-c4cc(C(F)(F)F)cc(C(F)(F)F)c4)nnc3s2)cc1`: the growth was 25.5% (inactive).
With `COc1c(Cl)c2c(c(OC)c1OC)-c1ccc(SC)c(=O)cc1[C@@H](NC(=O)OCC(F)(F)F)CC2`, the growth was -15.5% (active).
Consider `COc1cc(C)cc(-c2c(-c3cc(N4CC(O)C4)nc(-c4cccnc4)n3)cnn2C)c1`, for which the growth is 80.2% (inactive).
Next, `Cn1ccnc1C(=O)/C=C/c1ccc(CC(=O)Nc2ccc(C(F)(F)F)cc2)cc1`: -6.59% (active); `O=[N+]([O-])c1ccc(N=Nc2c(Cl)cc(O)cc2Cl)cc1`: -11.7% (active).
In the case of `FC(F)(F)c1ccc2nc(-c3nc(-c4ccccc4)n4ccccc34)[nH]c2c1`, the growth is 83.4% (inactive).
Take `O=C1C(c2ccccc2)=C(N2CCc3ccccc32)OC1(Cl)Cl`: the growth was 78.4% (inactive).
With `CCc1ccccc1NC(=O)c1sc2nc3c(cc2c1N)CCCC3`, the growth is 43% (inactive).
Take `O=C1C(OCCOc2ccccc2)=C(OCCOc2ccccc2)C(=O)c2ccccc21`: the growth is 72.9% (inactive).
Take `O=C(NC(Cc1ccccc1)C(=O)CCl)OCc1ccccc1` (stereo not given): the growth was 79.8% (inactive).
Consider `O=C(NCCNc1nccc(-c2c(-c3cccc(O)c3)nc3sccn23)n1)c1ccccc1`, for which the growth is 54.7% (inactive).
`NC(=O)Nc1ccc2ncnc(Nc3ccc(Cl)cc3)c2c1`: the growth is -7.15% (active).
To `COc1ccc(/C=C(/C2=NCCN2)n2ccc3ccccc32)cc1` belongs 89.6% (inactive); to `COc1ccc(NC(=O)C2c3ccccc3C(=O)N(CC(C)C)C2c2cccs2)cc1` (stereo not given), 82.3% (inactive).
In the case of `COc1ccc(/C=C/C(c2cc(OC)c(OC)c(OC)c2)n2cncn2)cc1O` (stereo not given), the growth is 8.27% (active).
For the compound `O=C(OC(OC(=O)c1cc(Cl)cc(Cl)c1)c1cccc2ccccc12)c1ccccc1` (stereo not given), the growth was 111% (inactive).
Next, `O=C(Nc1ccc(Cl)cc1)c1cc(-c2ccc(F)cc2)c2sc(=O)[nH]c2n1`: -8.3% (active).
Next, `CC[C@@](C)(NC(=O)C(C)(C)NC(=O)[C@@H](NC(=O)[C@@H]1CCCN1C(=O)C(C)(C)NC(=O)[C@H](CC(C)C)NC(=O)CNC(=O)C(C)(C)NC(=O)[C@@H](NC(=O)C(C)(C)NC(=O)[C@H](CCC(N)=O)NC(=O)[C@H](C)NC(=O)C(C)(C)NC(=O)[C@H](C)NC(=O)C(C)(C)NC(=O)[C@H](C)NC(=O)C(C)(C)NC(C)=O)C(C)C)C(C)C)C(=O)N[C@@H](CCC(N)=O)C(=O)N[C@@H](CCC(N)=O)C(=O)N[C@H](CO)CC1CCCCC1`: -10.9% [5 µM] (active); `CCCCn1c(=O)c(/C=C/C(=O)/C=C/c2cc3ccccc3n(CCCC)c2=O)cc2ccccc21`: -59.4% (active).
Next, `O=C(C(Br)C(Br)c1ccccc1)C(Br)C(Br)c1ccccc1` (stereo not given): -44.4% (active).
As to `Cc1ccc(-c2nn(Cc3cn(-c4cc(C)nc5ccccc45)nn3)c3ncnc(N)c23)cc1`, the growth was 15.4% (inactive).
With `COC(=O)[C@@H]1[C@H]2C[C@H]3c4[nH]c5cc(OC)ccc5c4CCN3C[C@@H]2C[C@H](OC(=O)/C=C/c2ccnc(OC)c2)[C@H]1OC`, the growth was 76.9% (inactive).
As to `C=CCCCCOc1cccc(/C=C2\N=C3SCCCN3C2=O)c1`, the growth is 89% (inactive).
Take `Cc1ccccc1C1=N[C@@H](Cc2ccccc2)C(=O)c2c(nc3ccccn23)N1`: the growth was 104% (inactive).
To `COc1cccc2c1C(=O)c1c(O)c3c(c(O)c1C2=O)C[C@@](O)(C(=O)CO)C[C@@H]3OC1C[C@H](N)[C@H](O)[C@H](C)O1` (stereo not given in full) belongs -68.8% (active).
In the case of `CCOc1cc(C(C)(C)C)ccc1C1=N[C@H](c2ccc(Cl)cc2)[C@H](c2ccc(Cl)cc2)N1C(=O)N1CCN(CC#Cc2cccc3c2CN([C@@H]2CCC(=O)NC2=O)C3=O)CC1`, the growth is -21.9% (active).
Consider `COC(=O)[C@H](Cc1cn(C)cn1)NC(=O)[C@H](Cc1ccccc1)NC(=O)Nc1cc(C(F)(F)F)cc(C(F)(F)F)c1`, for which the growth is -69.6% [100 µM] (active).
With `CC1=CC(=O)C=CC1=Nc1ccc(N(C)C)cc1`, the growth is 48.8% (inactive) and -87.8% (active).
Regarding `N#Cc1ncc(-c2cc(F)ccc2F)c(NC2CCCCCC2)n1`, the growth is 90.3% (inactive).
Next, `COc1cc(-c2nn(-c3cccc(NC(=O)c4cccc(C(F)(F)F)c4)c3)cc2-c2ccncc2)ccc1Cl`: -19.4% (active); `COc1ccc(C(=O)N=Nc2c(O)n(C)c3ccccc23)cc1`: 95.2% (inactive).
With `O=C(N/N=C\c1ccc(Cl)cc1)c1ccc2nc(-c3ccc(Br)cc3)[nH]c2c1`, the growth is -34.9% (active).

Source of the values: PubChem BioAssay (NCI).
